Reference: publication PMC7862700, “An all-to-all approach to the identification of sequence-specific readers for epigenetic DNA modifications on cytosine”

How the values were obtained:
Assay in all cases: DAPPL (digital affinity profiling via proximity ligation, sequencing); 10 mM Tris-HCl pH 7.5, 50 mM NaCl, 1 mM DTT, 4% glycerol, room temperature, 30 min; GST-TFs on glutathione beads, 16-mer random dsDNA library, 0.1% formaldehyde crosslink after washing; high values mean tight binding
Settings in all cases: protein: recombinant; tags: N-terminal GST; dsDNA, one strand shown
FLI1 = biological target: T1, FLI1 (Homo sapiens, UniProt Q01543 1-452)
T1 sequence: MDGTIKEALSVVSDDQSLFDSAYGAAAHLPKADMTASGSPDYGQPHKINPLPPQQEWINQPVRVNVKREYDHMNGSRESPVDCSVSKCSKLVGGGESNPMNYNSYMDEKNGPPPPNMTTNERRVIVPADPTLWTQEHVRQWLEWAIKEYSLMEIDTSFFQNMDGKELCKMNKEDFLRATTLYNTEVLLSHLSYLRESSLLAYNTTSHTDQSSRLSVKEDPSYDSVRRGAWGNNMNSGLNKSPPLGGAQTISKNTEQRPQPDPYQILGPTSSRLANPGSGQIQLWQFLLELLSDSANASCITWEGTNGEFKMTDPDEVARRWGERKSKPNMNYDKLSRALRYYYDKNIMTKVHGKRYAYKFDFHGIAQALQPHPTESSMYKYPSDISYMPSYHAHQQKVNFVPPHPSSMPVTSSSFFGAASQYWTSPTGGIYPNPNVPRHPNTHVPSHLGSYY
In short: (§1)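 Binding signal is defined as a hexamer's read frequency for one factor over its frequency for the tag-only sample. To obtain reads, GST-fused human transcription factors were expressed in yeast, captured on glutathione beads, barcoded with DNA and pooled with that sample. Pools met 200 nmole of a 16-mer random double-stranded DNA library in Tris/NaCl/DTT/glycerol buffer for 30 min at room temperature before washing, 0.1% formaldehyde crosslinking, proximity ligation (BsaI/T4 ligase, 1 h, 37 °C), PCR and Illumina NextSeq500 sequencing.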

ELK1 = biological target: T2, ELK1 (Homo sapiens, UniProt P19419 1-428)
T2 sequence: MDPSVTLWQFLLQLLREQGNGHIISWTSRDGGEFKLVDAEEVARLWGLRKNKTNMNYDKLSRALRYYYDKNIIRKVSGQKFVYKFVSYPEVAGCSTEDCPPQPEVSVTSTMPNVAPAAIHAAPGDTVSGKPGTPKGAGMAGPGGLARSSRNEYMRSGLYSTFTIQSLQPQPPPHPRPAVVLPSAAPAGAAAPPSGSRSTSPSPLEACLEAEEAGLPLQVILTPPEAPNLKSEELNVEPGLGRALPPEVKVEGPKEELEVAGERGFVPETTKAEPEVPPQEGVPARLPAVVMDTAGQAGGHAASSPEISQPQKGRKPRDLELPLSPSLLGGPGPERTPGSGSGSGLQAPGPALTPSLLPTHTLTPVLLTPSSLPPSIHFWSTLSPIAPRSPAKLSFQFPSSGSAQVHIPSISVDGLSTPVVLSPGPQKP
In short: as §1

GABPA = biological target: T3, GABPA (Homo sapiens, UniProt Q06546 1-454)
T3 sequence: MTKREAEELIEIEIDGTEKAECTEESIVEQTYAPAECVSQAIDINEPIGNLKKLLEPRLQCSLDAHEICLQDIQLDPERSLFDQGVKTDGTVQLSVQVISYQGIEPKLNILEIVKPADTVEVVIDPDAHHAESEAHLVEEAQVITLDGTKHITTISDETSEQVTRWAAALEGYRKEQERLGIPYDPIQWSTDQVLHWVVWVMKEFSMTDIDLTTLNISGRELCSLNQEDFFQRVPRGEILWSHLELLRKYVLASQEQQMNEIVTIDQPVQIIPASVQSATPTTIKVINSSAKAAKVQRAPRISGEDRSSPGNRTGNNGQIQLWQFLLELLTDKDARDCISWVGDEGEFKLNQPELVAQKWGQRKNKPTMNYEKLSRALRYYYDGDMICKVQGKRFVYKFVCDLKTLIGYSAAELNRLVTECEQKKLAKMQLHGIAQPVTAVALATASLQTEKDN
In short: as §1

ERG = biological target: T4, ERG (Homo sapiens, UniProt P11308 1-479)
T4 sequence: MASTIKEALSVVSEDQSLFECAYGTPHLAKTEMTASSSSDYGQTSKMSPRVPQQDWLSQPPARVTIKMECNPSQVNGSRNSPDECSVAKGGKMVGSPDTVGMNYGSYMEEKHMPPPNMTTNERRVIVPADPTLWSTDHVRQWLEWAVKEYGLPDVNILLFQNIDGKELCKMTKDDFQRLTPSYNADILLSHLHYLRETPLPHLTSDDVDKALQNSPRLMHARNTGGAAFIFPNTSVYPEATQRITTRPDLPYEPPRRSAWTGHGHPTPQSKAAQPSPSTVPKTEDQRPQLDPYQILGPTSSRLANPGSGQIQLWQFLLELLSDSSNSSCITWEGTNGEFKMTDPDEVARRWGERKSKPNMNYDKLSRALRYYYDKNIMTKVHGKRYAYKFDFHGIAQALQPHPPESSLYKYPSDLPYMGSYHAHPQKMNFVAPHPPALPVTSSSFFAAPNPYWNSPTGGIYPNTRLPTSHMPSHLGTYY
In short: as §1

ELF1 = ELF1 (Homo sapiens, UniProt P32519 1-619)
In short: as §1

EHF = biological target: T5, EHF (Homo sapiens, UniProt Q9NZC4 1-300)
T5 sequence: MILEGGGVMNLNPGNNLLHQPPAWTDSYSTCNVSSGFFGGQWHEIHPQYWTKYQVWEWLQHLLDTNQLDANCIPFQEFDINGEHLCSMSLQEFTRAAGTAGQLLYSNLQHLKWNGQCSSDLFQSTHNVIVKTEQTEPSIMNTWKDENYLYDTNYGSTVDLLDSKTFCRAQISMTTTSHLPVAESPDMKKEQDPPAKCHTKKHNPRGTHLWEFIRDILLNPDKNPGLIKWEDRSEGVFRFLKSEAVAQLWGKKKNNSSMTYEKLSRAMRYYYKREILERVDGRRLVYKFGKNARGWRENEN
In short: as §1

SPI1 = SPI1 (Homo sapiens, UniProt P17947 1-270)
In short: as §1

SPIB = SPIB (Homo sapiens, UniProt Q01892 1-262)
In short: as §1

ELK3 = biological target: T6, ELK3 (Homo sapiens, UniProt P41970 1-407)
T6 sequence: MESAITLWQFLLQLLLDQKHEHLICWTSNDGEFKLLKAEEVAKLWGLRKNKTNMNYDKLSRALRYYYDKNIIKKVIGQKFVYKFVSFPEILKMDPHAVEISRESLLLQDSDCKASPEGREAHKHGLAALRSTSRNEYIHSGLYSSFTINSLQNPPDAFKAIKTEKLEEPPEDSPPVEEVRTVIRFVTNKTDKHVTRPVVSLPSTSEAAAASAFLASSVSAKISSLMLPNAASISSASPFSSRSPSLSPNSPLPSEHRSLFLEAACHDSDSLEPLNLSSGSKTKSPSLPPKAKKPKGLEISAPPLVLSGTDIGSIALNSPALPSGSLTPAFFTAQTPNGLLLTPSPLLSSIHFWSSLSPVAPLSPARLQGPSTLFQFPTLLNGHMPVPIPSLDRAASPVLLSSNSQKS
In short: as §1

Sequence of SPIB (Q01892 whole entry): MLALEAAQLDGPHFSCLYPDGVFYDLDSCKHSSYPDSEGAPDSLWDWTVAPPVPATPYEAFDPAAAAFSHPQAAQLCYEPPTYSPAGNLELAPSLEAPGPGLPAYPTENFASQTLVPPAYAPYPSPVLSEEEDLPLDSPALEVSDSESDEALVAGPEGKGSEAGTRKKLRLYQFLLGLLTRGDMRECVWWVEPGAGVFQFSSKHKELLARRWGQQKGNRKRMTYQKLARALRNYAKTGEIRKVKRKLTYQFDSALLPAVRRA
Sequence of ELF1 (P32519 whole entry): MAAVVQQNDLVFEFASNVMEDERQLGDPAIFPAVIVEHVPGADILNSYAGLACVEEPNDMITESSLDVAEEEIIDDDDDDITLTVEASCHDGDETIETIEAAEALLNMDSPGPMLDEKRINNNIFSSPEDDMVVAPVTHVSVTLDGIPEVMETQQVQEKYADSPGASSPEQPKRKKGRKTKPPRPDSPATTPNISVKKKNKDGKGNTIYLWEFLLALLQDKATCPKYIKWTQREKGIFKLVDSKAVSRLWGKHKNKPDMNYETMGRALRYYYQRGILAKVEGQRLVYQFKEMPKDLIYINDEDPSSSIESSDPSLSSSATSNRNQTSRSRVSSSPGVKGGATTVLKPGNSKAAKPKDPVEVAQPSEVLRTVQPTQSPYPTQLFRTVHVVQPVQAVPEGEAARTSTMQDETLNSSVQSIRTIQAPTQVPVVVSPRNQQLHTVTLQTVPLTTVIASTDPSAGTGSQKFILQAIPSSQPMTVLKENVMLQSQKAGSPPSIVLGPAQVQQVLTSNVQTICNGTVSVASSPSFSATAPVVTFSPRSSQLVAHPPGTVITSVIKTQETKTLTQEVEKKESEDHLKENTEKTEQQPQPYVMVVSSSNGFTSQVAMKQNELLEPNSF

AAGATT
binding signal (FLI1): 1.1 fold enrichment (6-mer frequency, TF over GST control)
binding signal (ELK1): 1.17 fold enrichment (6-mer frequency, TF over GST control)
binding signal (GABPA): 1.18 fold enrichment (6-mer frequency, TF over GST control)
binding signal (ERG): 1.17 fold enrichment (6-mer frequency, TF over GST control)
binding signal (ELF1): 1.19 fold enrichment (6-mer frequency, TF over GST control)
binding signal (EHF): 1.16 fold enrichment (6-mer frequency, TF over GST control)
binding signal (SPI1): 1.12 fold enrichment (6-mer frequency, TF over GST control)
binding signal (SPIB): 1.16 fold enrichment (6-mer frequency, TF over GST control)
binding signal (ELK3): 1.04 fold enrichment (6-mer frequency, TF over GST control)
